According to the supplement of paper PMC4466140:

target: AgAbp1; experiment: SPOT peptide array binding signal intensity (averaged, normalized) (arbitrary units (background-subtracted, floor 0; scale differs between SH3 domains)); higher = stronger binding of the SH3 domain to the peptide
How it was run: (§1)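 Detection of bound protein relied on anti-GST antibody, an HRP anti-mouse secondary and luminol, with imaging and quantification in Genespotter. The bound protein was GST-fused SH3 domains from four yeast species, incubated at 10 μg/ml overnight at 4°C in TBS-based blocking buffer on cellulose membranes carrying synthetic 15-mer peptides with cysteines replaced by serines. Binding signal is normalized, background-subtracted spot intensity averaged over replicates, in arbitrary units that differ between domains.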

Binder	SPOT peptide array binding signal intensity
RPVPRRPSQPLNTLS	306

target: AgBbc1; experiment: as above
How it was run: as §1

Binder	SPOT peptide array binding signal intensity
RPVPRRPSQPLNTLS	801

target: AgBem1-D1; experiment: as above
How it was run: as §1

Binder	SPOT peptide array binding signal intensity
RPVPRRPSQPLNTLS	68.5

target: AgBzz1-D1; experiment: as above
How it was run: as §1

Binder	SPOT peptide array binding signal intensity
RPVPRRPSQPLNTLS	100

target: AgBzz1-D2; experiment: as above
How it was run: as §1

Binder	SPOT peptide array binding signal intensity
RPVPRRPSQPLNTLS	89

target: AgCyk3; experiment: as above
How it was run: as §1

Binder	SPOT peptide array binding signal intensity
RPVPRRPSQPLNTLS	1.25

target: AgFus1; experiment: as above
How it was run: as §1

Binder	SPOT peptide array binding signal intensity
RPVPRRPSQPLNTLS	24

target: AgHof1; experiment: as above
How it was run: as §1

Binder	SPOT peptide array binding signal intensity
RPVPRRPSQPLNTLS	32.8

target: AgHse1; experiment: as above
How it was run: as §1

Binder	SPOT peptide array binding signal intensity
RPVPRRPSQPLNTLS	67.5

target: AgLsb1; experiment: as above
How it was run: as §1

Binder	SPOT peptide array binding signal intensity
RPVPRRPSQPLNTLS	94.8

target: AgLsb4; experiment: as above
How it was run: as §1

Binder	SPOT peptide array binding signal intensity
RPVPRRPSQPLNTLS	2090

target: AgMyo5; experiment: as above
How it was run: as §1

Binder	SPOT peptide array binding signal intensity
RPVPRRPSQPLNTLS	≤ 0

target: AgNbp2; experiment: as above
How it was run: as §1

Binder	SPOT peptide array binding signal intensity
RPVPRRPSQPLNTLS	2250

target: AgRvs167; experiment: as above
How it was run: as §1

Binder	SPOT peptide array binding signal intensity
RPVPRRPSQPLNTLS	182

target: AgSho1; experiment: as above
How it was run: as §1

Binder	SPOT peptide array binding signal intensity
RPVPRRPSQPLNTLS	12.8

target: AgSla1-D1-D2; experiment: as above
How it was run: as §1

Binder	SPOT peptide array binding signal intensity
RPVPRRPSQPLNTLS	17

target: AgSla1-D3; experiment: as above
How it was run: as §1

Binder	SPOT peptide array binding signal intensity
RPVPRRPSQPLNTLS	7.12

target: CaAbp1-D1; experiment: as above
How it was run: as §1

Binder	SPOT peptide array binding signal intensity
RPVPRRPSQPLNTLS	456

target: CaAbp1-D2; experiment: as above
How it was run: as §1

Binder	SPOT peptide array binding signal intensity
RPVPRRPSQPLNTLS	805

target: CaBbc1; experiment: as above
How it was run: as §1

Binder	SPOT peptide array binding signal intensity
RPVPRRPSQPLNTLS	1900

target: CaBem1-D1; experiment: as above
How it was run: as §1

Binder	SPOT peptide array binding signal intensity
RPVPRRPSQPLNTLS	34

target: CaBzz1-D1; experiment: as above
How it was run: as §1

Binder	SPOT peptide array binding signal intensity
RPVPRRPSQPLNTLS	388

target: CaBzz1-D2; experiment: as above
How it was run: as §1

Binder	SPOT peptide array binding signal intensity
RPVPRRPSQPLNTLS	189

target: CaCyk3; experiment: as above
How it was run: as §1

Binder	SPOT peptide array binding signal intensity
RPVPRRPSQPLNTLS	413

target: CaFus1; experiment: as above
How it was run: as §1

Binder	SPOT peptide array binding signal intensity
RPVPRRPSQPLNTLS	141

target: CaHof1; experiment: as above
How it was run: as §1

Binder	SPOT peptide array binding signal intensity
RPVPRRPSQPLNTLS	0.25

target: CaHse1; experiment: as above
How it was run: as §1

Binder	SPOT peptide array binding signal intensity
RPVPRRPSQPLNTLS	56.1

target: CaLsb1; experiment: as above
How it was run: as §1

Binder	SPOT peptide array binding signal intensity
RPVPRRPSQPLNTLS	1.25

target: CaLsb4; experiment: as above
How it was run: as §1

Binder	SPOT peptide array binding signal intensity
RPVPRRPSQPLNTLS	2000

target: CaMyo5; experiment: as above
How it was run: as §1

Binder	SPOT peptide array binding signal intensity
RPVPRRPSQPLNTLS	8

target: CaNbp2; experiment: as above
How it was run: as §1

Binder	SPOT peptide array binding signal intensity
RPVPRRPSQPLNTLS	1770

target: CaRvs167; experiment: as above
How it was run: as §1

Binder	SPOT peptide array binding signal intensity
RPVPRRPSQPLNTLS	1240

target: CaRvs167-3; experiment: as above
How it was run: as §1

Binder	SPOT peptide array binding signal intensity
RPVPRRPSQPLNTLS	6

target: CaSho1; experiment: as above
How it was run: as §1

Binder	SPOT peptide array binding signal intensity
RPVPRRPSQPLNTLS	19.5

target: CaSla1-D1-D2; experiment: as above
How it was run: as §1

Binder	SPOT peptide array binding signal intensity
RPVPRRPSQPLNTLS	796

target: CaSla1-D3; experiment: as above
How it was run: as §1

Binder	SPOT peptide array binding signal intensity
RPVPRRPSQPLNTLS	5

target: ScAbp1; experiment: as above
How it was run: as §1

Binder	SPOT peptide array binding signal intensity
RPVPRRPSQPLNTLS	280
